# Experimental data taken from PubChem BioAssay (Tox21).
# Results filed as inconclusive are left out. Where a call stands in place of a potency, no number is given. Values without a mark were called inactive. Active and inactive are the calls of the source. Calls come from the whole dose curve; as a rule, active = well fitted cell-killing curve with a large enough effect in the repeat runs; inconclusive = weak or mixed curves, or effect the other way; inactive = flat fitted curve, though single readings scatter.
# Assays:
# [1] = cAMP Responsive Elements (CRE) small molecule antagonists, cell-based qHTS assay: qHTS cell viability counter screen (AID 2060913); settings: CRE-bla HEK293T viability, CellTiter-Glo luminescence, 5 h; series mostly up to 92.4 µM; note: nearly all actives have a fitted effect of over 40% in size
# Procedure, shortened: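 Cytotoxicity counter screen multiplexed with the CRE-bla antagonist read: HEK293T cells in DMEM with dialyzed FBS and 25 mM HEPES were treated 3 hrs under 0.25 uM final NKH477, then viability measured by CellTiter-Glo luminescence.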
# [2] = cAMP Responsive Elements (CRE) small molecule agonists, cell-based qHTS assay: qHTS cell viability counter screen (AID 2060914); settings: CRE-bla HEK293T viability, CellTiter-Glo luminescence, 5 h; series mostly up to 92.4 µM; note: nearly all actives have a fitted effect of over 50% in size
# Procedure, shortened: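 Luminescence read-out (CellTiter-Glo, 30 min RT) of ATP-based viability in CRE-bla HEK 293T cells, run in the same wells as the β-lactamase reporter assay after 3 h compound treatment at 37 °C.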
# Potency is the fitted concentration of half-maximal effect.
Structure (SMILES),"viability change, negative = cytotoxic [1]","activity change, negative = cytotoxicity [2]",Potency [1],Potency [2]
N=C(N)N1CCc2ccccc2C1,-0.283% [at 8.39 µM],2.66% [at 8.39 µM],–,–
Cc1ccc(C(C)NC(=O)[C@@H](NC(=O)OC(C)C)C(C)C)cc1 (some centres not stated),–,–,inactive,inactive
CC(C)CCOC(=O)c1ccc(N(C)C)cc1,–,–,inactive,inactive
CCCCC/C(C=O)=C\c1ccccc1,–,–,inactive,inactive
O=C(NO)C1(NS(=O)(=O)c2ccc(Oc3ccc(F)cc3)cc2)CCOCC1,–,–,inactive,inactive
OC[C@@H](O)[C@@H](O[C@@H]1O[C@H](CO)[C@H](O)[C@H](O)[C@H]1O)[C@H](O)[C@@H](O)CO,–,–,inactive,inactive
CC1(C)[C@@H]2CC[C@]3(C2)[C@@H]1C(=O)CCC3(C)C,–,–,inactive,inactive
NC(=O)N(O)[C@@H]1C=C[C@H](Oc2cccc(Oc3ccc(F)cc3)c2)C1,–,–,inactive,inactive
C=CCNCC=C,–,–,inactive,inactive
F[Si-2](F)(F)(F)(F)F,–,–,inactive,inactive
CCCOCCOCCO,–,–,inactive,inactive
N#CCCOCCC#N,–,–,inactive,inactive
COC(=O)[C@@H]1[C@H]2C[C@H]3c4[nH]c5ccccc5c4CCN3C[C@@H]2CC[C@@H]1O,–,–,inactive,inactive
CC(C)=CCl,–,–,inactive,inactive
CCCCCC1C(=O)CCC1CC(=O)OC (configuration not stated),–,–,inactive,inactive
COCCCOCCCOC,–,–,inactive,inactive
CC(=O)OCCCc1ccccc1,–,–,inactive,inactive
CCCCOc1cc(C(=O)OCCN(CC)CC)ccc1N,–,–,inactive,inactive
Cn1cc(C(=O)[C@@H]2CCc3nc[nH]c3C2)c2ccccc21,–,–,inactive,inactive
CC(C)(C)c1cc(C(C)(C)C)c(O)c(C(C)(C)C)c1,–,–,inactive,inactive
CCOC(/C=C(\C)CCC=C(C)C)OCC,–,–,inactive,inactive
CCC(C)(C)C1CCC(OC)CC1 (configuration not stated),–,–,inactive,inactive
CCc1nc(N)nc(N)c1-c1ccc(Cl)cc1,–,–,inactive,inactive
CCC(C)(C)C(=O)O[C@H]1C[C@@H](C)C=C2C=C[C@H](C)[C@H](CC[C@@H]3C[C@@H](O)CC(=O)O3)[C@H]21,–,–,inactive,inactive

Structure (SMILES),"viability change, negative = cytotoxic [1]","activity change, negative = cytotoxicity [2]",Potency [1],Potency [2]
Cc1ccc(Nc2ccc(O)c3c2C(=O)c2ccccc2C3=O)cc1,–,–,inactive,inactive
ON(Cc1ccccc1)Cc1ccccc1,–,–,inactive,inactive
CCCCCCCCCC(=O)N(C)C,–,–,inactive,inactive
CCOC(=O)C(Br)c1ccccc1 (configuration not stated),–,–,inactive,inactive
c1ccccc1,–,–,inactive,inactive
CCC1NC(=O)c2cc(S(N)(=O)=O)c(Cl)cc2N1 (configuration not stated),–,–,inactive,inactive
[Na+],–,–,inactive,inactive
CO[Si](OC)(c1ccccc1)c1ccccc1,–,–,inactive,inactive
COC(=O)[C@@H](N)Cc1ccc(O)c(O)c1,–,–,inactive,inactive
CCCCCCCCCCCCCC(=O)OC(C)C,–,–,inactive,inactive
CCCCC(CC)COC(=O)CCCCC(=O)OCC(CC)CCCC (configuration not stated),–,–,inactive,inactive
CC(C)COC(=O)c1ccccc1O,–,–,inactive,inactive
CC(C=O)Cc1ccc(C(C)(C)C)cc1 (configuration not stated),–,–,inactive,inactive
NC(N)=NCCC[C@H](N)C(=O)O,-0.587% [at 8.39 µM],-0.412% [at 8.39 µM],–,–
O=C1OC(c2ccc(O)cc2)(c2ccc(O)cc2)c2ccccc21,–,–,inactive,inactive
CCOCCOCCOCCO,–,–,inactive,inactive
COc1cc2c(cc1N)oc1ccccc12,–,–,inactive,inactive
COc1ccc2c(c1)c1c3n2CCN(C)C3=NCC1,–,–,inactive,inactive
CCCCCCCC(=O)[O-].CCCCCCCC(=O)[O-].[Zn+2],–,–,inactive,inactive
NS(=O)(=O)c1ccc(Cl)c(S(N)(=O)=O)c1,–,–,inactive,inactive
C=CS(=O)(=O)O,–,–,inactive,inactive
C=CCCC,–,–,inactive,inactive
CCOC(=O)N1CCC(Nc2ccc(Cl)cc2N)CC1,–,–,inactive,inactive
CC(=O)Nc1cc(S(=O)(=O)O)cc2cc(S(=O)(=O)O)c(N=Nc3ccccc3)c(O)c12,–,–,inactive,inactive

Structure (SMILES),"viability change, negative = cytotoxic [1]","activity change, negative = cytotoxicity [2]",Potency [1],Potency [2]
OCCCCCCCCCCCCBr,–,–,inactive,inactive
O=C(O)/C=C/c1ccc(Cn2ccnc2)cc1,–,–,inactive,inactive
C=CCc1cc(S(=O)(=O)c2ccc(O)c(CC=C)c2)ccc1O,–,–,inactive,inactive
CC1(C)[C@H](C(=O)OCc2cccc(Oc3ccccc3)c2)[C@@H]1C=C(Cl)Cl,–,–,inactive,inactive
NC(=O)c1c(Cl)cccc1Cl,–,–,inactive,inactive
C1CCCNCCC1,–,–,inactive,inactive
CCCCCCCCCCCCCCCCCC[N+](C)(C)C,–,–,54.6 µM (active),61.3 µM (active)
CSc1ccc(Oc2ccc(S(N)(=O)=O)cc2CN(C)C)cc1C,–,–,inactive,inactive
Oc1c(I)cc(I)c2cccnc12,–,–,inactive,inactive
C/C(=C(\CCO)SS/C(CCO)=C(\C)N(C=O)Cc1cnc(C)nc1N)N(C=O)Cc1cnc(C)nc1N,–,–,inactive,inactive
CC(C)COC(=O)/C=C/c1ccccc1,–,–,inactive,inactive
CCOC(=O)C1=C(C)NC(C)=C(C(=O)OC)C1c1cccc([N+](=O)[O-])c1 (configuration not stated),–,–,inactive,inactive
CCCCCCCCC(=O)OCC,–,–,inactive,inactive
CC(C)Cc1ccc(C(C)C(=O)OCc2ccccn2)cc1 (configuration not stated),–,–,inactive,inactive
COC(=O)c1ccc2cc(C(=O)OC)ccc2c1,9.85% [at 18.9 µM],-17.3% [at 18.9 µM],–,–
CCCCCCCCCCCCCCCCCCOS(=O)(=O)O,–,–,inactive,inactive
COc1cc(OC)nc(NC(=O)NS(=O)(=O)Nc2ccccc2C(=O)N(C)C)n1,–,–,inactive,inactive
CCCc1cc(=O)[nH]c(=S)[nH]1,–,–,inactive,inactive
CC(O)CO (configuration not stated),–,–,inactive,inactive
Cc1ccc(Nc2nccc(N(C)c3ccc4c(C)n(C)nc4c3)n2)cc1S(N)(=O)=O,–,–,inactive,inactive
O=C1CCC(=O)O1,–,–,inactive,inactive
O=C(OCC(O)CO)c1ccccc1Nc1ccnc2c(C(F)(F)F)cccc12 (configuration not stated),–,–,inactive,inactive
Cc1c(N)cccc1Cl,–,–,inactive,inactive
CO/N=C(\C(=O)N[C@@H]1C(=O)N2C(C(=O)O)=C(CSc3nc(=O)c(O)nn3C)CS[C@H]12)c1csc(N)n1,–,–,inactive,inactive

Structure (SMILES),"viability change, negative = cytotoxic [1]","activity change, negative = cytotoxicity [2]",Potency [1],Potency [2]
Sc1nc(S)nc(S)n1,–,–,inactive,inactive
COc1cc(NS(=O)(=O)c2ccc(N)cc2)nc(C)n1,–,–,inactive,inactive
CN1CCC(=C2c3ccccc3CCc3sccc32)CC1,–,–,inactive,inactive
O=C1CC2CC1C1CCCC21 (configuration not stated),–,–,inactive,inactive
COC(=O)CCSCCC(=O)OC,–,–,inactive,inactive
Cn1nnc2c(C(N)=O)ncn2c1=O,–,–,inactive,inactive
CCCN(CCC)CCc1cccc2c1CC(=O)N2,–,–,inactive,inactive
CCCCOC(=O)CCCCCCCCC(=O)OCCCC,–,–,inactive,inactive
Clc1cc(Cl)c(Cl)c(Cl)c1Cl,–,–,inactive,inactive
Cn1c(N)c(N=O)c(=O)n(C)c1=O,–,–,inactive,inactive
O=C(O)CC(O)C(=O)O (configuration not stated),–,–,inactive,inactive
C=CCCC(=O)O,–,–,inactive,inactive
CC(=O)c1ccc([N+](=O)[O-])cc1,–,–,inactive,inactive
C[N+]12CCC(CC1)C(OC(=O)C(O)(c1ccccc1)c1ccccc1)C2 (configuration not stated),–,–,inactive,inactive
C[C@]12C[C@H](O)[C@H]3[C@@H](CCC4=CC(=O)CC[C@@]43C)[C@@H]1CC[C@@H]2C(=O)CO,–,–,inactive,inactive
O=C(O)c1ccc(O)c(O)c1,–,–,inactive,inactive
CC(C)(C)C(=O)C(=O)O,–,–,inactive,inactive
O=C(O)Cn1cnnn1,–,–,inactive,inactive
O=C(OCC1(COC(=O)c2cccnc2)CCCC(COC(=O)c2cccnc2)(COC(=O)c2cccnc2)C1O)c1cccnc1,–,–,inactive,inactive
C[C@@H](CN(C)C)CN1c2ccccc2Sc2ccccc21,–,–,inactive,inactive
CCCCOc1ccc(C(=O)CCN2CCCCC2)cc1,–,–,inactive,inactive
CC(C)(C)c1cc(CCC(=O)NN)cc(C(C)(C)C)c1O,–,–,inactive,inactive
NCCCC(N)(C(=O)O)C(F)F (configuration not stated),–,–,inactive,inactive
CCc1cc(C2=C(C(=O)O)N(c3ccccc3C(F)(F)F)S(=O)(=O)c3ccccc32)cc2c1OCO2,–,–,inactive,inactive

Structure (SMILES),"viability change, negative = cytotoxic [1]","activity change, negative = cytotoxicity [2]",Potency [1],Potency [2]
CN1CCN(c2c(F)cc3c(=O)c(C(=O)O)cn(CCF)c3c2F)CC1,–,–,inactive,inactive
CN1C(=O)N(c2ccccc2Br)Cc2cnc(Nc3ccc4c(c3)OCC(CO)O4)nc21 (configuration not stated),–,–,inactive,inactive
CC[C@H](C)[C@H](N)C(=O)O,–,–,inactive,inactive
CCCCCCCC[P+](CCCCCCCC)(CCCCCCCC)CCCCCCCC,–,–,17.1 µM (active),21.6 µM (active)
O=C1C(O)=C(O)C(=O)C(O)=C1O,–,–,inactive,inactive
Cc1onc(-c2ccccc2)c1C(=O)Cl,–,–,inactive,inactive
O=C1NS(=O)(=O)c2ccccc21,–,–,inactive,inactive
O=C(O)CC(C(=O)O)S(=O)(=O)O (configuration not stated),–,–,inactive,inactive
CC(C)(C)NCC(O)c1cc(O)cc(O)c1 (configuration not stated),–,–,inactive,inactive
CCCc1ccc(OC)cc1,–,–,inactive,inactive
OCCC(O)CO (configuration not stated),–,–,inactive,inactive
Cc1ccccc1C(=O)N1CC/C(=N\OS(=O)(=O)O)c2ccc(Cl)cc21,–,–,inactive,inactive
CC/C=C(\C)C=O,–,–,inactive,inactive
OCCCCCCO,–,–,inactive,inactive
CCCCCCCCCOC(C)=O,–,–,inactive,inactive
COS(=O)(=O)O,–,–,inactive,inactive
Cc1cccc([N+](=O)[O-])c1C,–,–,inactive,inactive
CCC(=O)OC/C=C(\C)CCC=C(C)C,–,–,inactive,inactive
O=C(O)c1cc(Br)c(O)c(Br)c1,–,–,inactive,inactive
COP(=O)(O)OP(=O)(O)OC,–,–,inactive,inactive
